# Screens deposited in PubChem BioAssay by Broad Institute.
# This is a sample that favours compounds with a hit; in the whole collection about 2.3% have one here.
# C diff HTS: inhibitors of Clostridium difficile growth; growth activity, negative = inhibition, % at 16 µg/mL (by protocol); 0.25% of 86,000 active; Clostridium difficile clinical isolate growth, OD600, 24 h; stronger effect = lower value;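 active = mean growth activity at or below -80% and every replicate also at or below -80%; inconclusive = mean at or below -80% but some replicate above -80%; inactive = mean growth activity above -80%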;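 also: 0% = DMSO wells and -100% = levofloxacin 16 µg/mL wells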
# Pf Dd2 inh: blocks growth of Plasmodium falciparum Dd2 parasites; activity change, % at 10 µM; P. falciparum Dd2 growth, SYBR Green, 72 h; stronger effect = lower value; AID 1159554; 2.3% of 94,000 active; in the data active = activity change below about -80%; inconclusive = no clear call, values can overlap the other calls
# An asterisk follows results filed as active; ? = inconclusive; . = no result shown; ! = not confirmed by another sample.
SMILES,C diff HTS,Pf Dd2 inh
Cc1ccc(-c2ccc(C3[C@@H]4CN(S(=O)(=O)c5ccc(C)cc5)C[C@H]3N4)cc2)cc1 (stereo partly specified),-97*,-21
Cc1noc(C)c1S(=O)(=O)Nc1ccc2c(c1)C(=O)N([C@H](C)CO)C[C@H](C)[C@@H](CN(C)C(=O)Nc1ccccc1)OCCCC[C@H](C)O2,-3,3
Cc1noc(C)c1S(=O)(=O)N(C)C[C@@H]1Oc2c(NS(=O)(=O)c3ccc(F)cc3)cccc2C(=O)N([C@H](C)CO)C[C@@H]1C,19,-19
C[C@H]1CCCCO[C@H](CN(C)S(=O)(=O)c2ccc(Cl)cc2)[C@@H](C)CN([C@@H](C)CO)C(=O)c2cc(NC(=O)Cc3ccccc3)ccc2O1,8,-81*
COc1cccc(C#Cc2ccc3c(c2)O[C@@H](CN(C)C(=O)c2ccccn2)[C@@H](C)CN([C@H](C)CO)S3(=O)=O)c1,-3,-73
C[C@@H]1CCCCO[C@H](CN(C)C(=O)CCCN(C)C)[C@H](C)CN([C@@H](C)CO)C(=O)c2cc(NC(=O)Nc3ccc(C(F)(F)F)cc3)ccc2O1,.,-88*
Cc1ccc(S(=O)(=O)N2C[C@@H]3O[C@H](CNS(=O)(=O)c4ccccc4C)CC[C@@H]32)cc1,-6,-10
C[C@H]1CCCCO[C@@H](CN(C)C(=O)C2CCCCC2)[C@@H](C)CN([C@@H](C)CO)C(=O)c2cc(NC(=O)CCC(F)(F)F)ccc2O1,-4,-82*
c1ccc(CN2C[C@@H]3N[C@H](C2)C3c2ccc(-c3ccncc3)cc2)cc1 (stereo partly specified),-5,-84*
Cc1ccccc1S(=O)(=O)N1C[C@@H]2N[C@H](C1)C2c1ccc(-c2ccc(C(=O)N(C)C)cc2)cc1 (stereo partly specified),-16,-24
Cc1noc(C)c1NC(=O)Nc1cccc2c1O[C@@H](CN(C)S(=O)(=O)c1cn(C)cn1)[C@H](C)CN([C@H](C)CO)C2=O,.,28
CN1[C@H](C(=O)NC2Cc3ccccc3C2)[C@@H](CO)[C@@H]2Cn3c(ccc(-c4cncnc4)c3=O)[C@@H]21,0,.
C[C@H]1CN([C@@H](C)CO)S(=O)(=O)c2ccc(-c3cccnc3)cc2O[C@H]1CN(C)Cc1ccncc1,2,12
O=C(C[C@H]1CC[C@H](NC(=O)c2ccccn2)[C@@H](CO)O1)NCc1cccc(F)c1,-1,-27
C[C@H](CO)N1C[C@H](C)[C@@H](CN(C)C(=O)Nc2cccc3ccccc23)Oc2ccc(NC(=O)Nc3ccc(C(F)(F)F)cc3)cc2CC1=O,15,-85*
CN1C(=O)c2cc(NC(=O)C3CCOCC3)ccc2OC[C@@H]2O[C@@H](CC(=O)NCc3ccc4c(c3)OCO4)CC[C@@H]21,0,.
c1cncc(CN2C[C@@H]3N[C@H](C2)C3c2ccc(-c3cccnc3)cc2)c1 (stereo partly specified),-8,-69
C[C@@H]1CN([C@@H](C)CO)C(=O)c2cc(NC(=O)Nc3ccc(F)cc3)ccc2O[C@@H](C)CCCCO[C@H]1CN(C)CC1CCCCC1,7,-78
COc1ccc2c3c(n(C)c2c1)[C@@H](CO)N(Cc1ccc(F)cc1)CC31CCN(CC2CCOCC2)CC1,4,-49
CCC(=O)Nc1ccc2c(c1)OC[C@H](C)N(Cc1cccc(F)c1)C[C@H](C)[C@H](OC)CN(C)C2=O,.,-6
C[C@@H]1CN([C@H](C)CO)C(=O)c2cc(NC(=O)Nc3ccc4c(c3)OCO4)ccc2O[C@@H](C)CCCCO[C@@H]1CN(C)Cc1ccc(C(F)(F)F)cc1,.,-71
CN1c2ccc(C#Cc3cccnc3)cc2[C@@H]2[C@@H](CCN2C(=O)C2CCCC2)[C@@H]1CO,13,-74
CC(C)NC(=O)N[C@H]1CC[C@H](CC(=O)N2CCCCC2)O[C@H]1CO,.,22
COc1ccc2c3c(n(C)c2c1)[C@H](CO)NCC31CCN(Cc2ccccc2F)CC1,14,?
COc1ccc(S(=O)(=O)Nc2ccc3c(c2)C(=O)N([C@H](C)CO)C[C@@H](C)[C@@H](CN(C)C(=O)NC2CCCCC2)OCCCC[C@@H](C)O3)cc1,4,-86*
SMILES,C diff HTS,Pf Dd2 inh
COc1ccc2c3c(n(C)c2c1)[C@@H](CO)N(C(=O)Nc1ccc(F)cc1)CC31CN(Cc2ccccn2)C1,-3,-57
C[C@H]1CCCCO[C@H](CN(C)CC2CCCCC2)[C@@H](C)CN([C@@H](C)CO)C(=O)c2cc(NS(C)(=O)=O)ccc2O1,2,.
Cc1ccc(S(=O)(=O)N(C)C[C@H]2OCCCC[C@H](C)Oc3ccc(NC(=O)c4ccccc4)cc3C(=O)N([C@H](C)CO)C[C@H]2C)cc1,.,-81*
CCCNC(=O)Nc1ccc2c(c1)C(=O)N(C)C[C@@H](OC)[C@H](C)CN(C(=O)C1CCOCC1)[C@@H](C)CO2,.,-87*
O=C(C[C@H]1C[C@@H]2c3cc(NC(=O)Nc4ccccc4F)ccc3O[C@@H]2[C@H](CO)O1)NCc1ccccn1,-1,5
CO[C@H]1CN(C)C(=O)c2cc(NC(=O)Nc3ccc(Cl)c(Cl)c3)ccc2OC[C@H](C)NC[C@H]1C,-99*,-84*
CCCN(C)C[C@@H]1Oc2cc(C#Cc3ccccc3OC)ccc2S(=O)(=O)N([C@@H](C)CO)C[C@@H]1C,11,-39
C[C@H]1CN([C@@H](C)CO)C(=O)c2cc(C3=CCCC3)cnc2O[C@@H]1CN(C)C(=O)C1CCOCC1,-3,30
COc1ccc(S(=O)(=O)N(C)C[C@H]2OCCCC[C@@H](C)Oc3ccc(NC(=O)Nc4cccc5ccccc45)cc3C(=O)N([C@H](C)CO)C[C@H]2C)cc1,4,-82*
CNC[C@H]1Oc2ccc(NC(=O)Nc3ccc(C(F)(F)F)cc3)cc2C(=O)N([C@H](C)CO)C[C@@H]1C,9,-32
C[C@@H]1CN([C@@H](C)CO)C(=O)c2cc(NC(=O)NC3CCCCC3)ccc2O[C@@H](C)CCCCO[C@H]1CN(C)CC1CCCCC1,.,-85*
COC(=O)C[C@@H]1CC[C@H]2[C@@H](COc3ccc(NC(=O)Nc4ccc(Cl)cc4)cc3C(=O)N2C)O1,3,10
C[C@H](CO)N1C[C@H](C)[C@H](CN(C)C(=O)Nc2cccc3ccccc23)Oc2ccc(NC(=O)Nc3cccc4ccccc34)cc2CC1=O,-7,-10
O=C(Nc1cccc(F)c1)N1CCCCN2[C@@H](CO)[C@@H](c3ccc(-c4ccccc4F)cc3)[C@@H]2C1,-98*,-50
Cc1cccc(S(=O)(=O)N(C)C[C@@H]2OCc3ccccc3-c3c(n(C)c4ccccc34)C(=O)N([C@@H](C)CO)C[C@@H]2C)c1,.,-86*
C[C@H]1CN([C@@H](C)CO)C(=O)c2c(c3ccccc3n2C)-c2ccccc2CO[C@@H]1CN(C)Cc1ccc(C(F)(F)F)cc1,37,-58
Cc1ccccc1S(=O)(=O)N1C[C@@H]2N[C@H](C1)C2c1ccc(-c2ccc(C#N)cc2)cc1 (stereo partly specified),8,-84*!
Cc1ccccc1-c1ccc([C@H]2[C@@H](CO)N3CCCCN(C(=O)Nc4cccc(F)c4)C[C@H]23)cc1,-98*,-38
CCCC(=O)Nc1ccc2c(c1)C(=O)N(C)[C@@H]1CC[C@@H](CC(=O)NCc3ccccc3Cl)O[C@H]1CO2,-2,-8
